Shown are actives, neighbours in structure and some others; about 11% of the full set was active somewhere.
FLuc inh-1: Firefly luciferase inhibition profiling of diverse chemical library using quantitative high-throughput screening. AID 1347043, 2019. Luciferin 4-monooxygenase (Photinus pyralis), P08659. Potency, µM (doses to about 115 µM), hits mostly inhibitors. purified P. pyralis luciferase, luminescence, biochemical. 2.5% of 76,000 active; note: nearly all actives have a fitted effect of over 65% in size
Target sequence (P08659 whole entry, looked up): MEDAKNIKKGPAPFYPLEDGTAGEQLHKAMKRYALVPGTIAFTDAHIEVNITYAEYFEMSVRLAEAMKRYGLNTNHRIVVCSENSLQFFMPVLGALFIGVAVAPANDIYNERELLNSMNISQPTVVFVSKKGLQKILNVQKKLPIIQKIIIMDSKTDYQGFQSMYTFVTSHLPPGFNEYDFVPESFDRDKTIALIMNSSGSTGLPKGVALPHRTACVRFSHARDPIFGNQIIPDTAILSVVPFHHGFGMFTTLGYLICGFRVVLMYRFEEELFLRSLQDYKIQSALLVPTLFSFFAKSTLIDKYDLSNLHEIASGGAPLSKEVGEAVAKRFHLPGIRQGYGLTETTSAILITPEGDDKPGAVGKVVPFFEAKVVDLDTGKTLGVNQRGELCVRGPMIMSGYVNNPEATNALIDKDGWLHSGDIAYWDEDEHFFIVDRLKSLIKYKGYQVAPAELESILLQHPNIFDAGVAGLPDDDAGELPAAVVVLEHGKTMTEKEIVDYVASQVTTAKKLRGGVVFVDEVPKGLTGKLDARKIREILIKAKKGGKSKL
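Inhibitors were tested against purified firefly luciferase in a biochemical, low-substrate format (both substrates at 10uM) and luminescence measured with a CCD imager.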
HEK293 tox: Cytotoxic Profiling in HEK 293 Cell Line of Diverse Libraries Using Quantitative High-Throughput Screening. HEK 293 viability, ATP luminescence (CellTiter-Glo), 48-72 h. Potency, µM (doses to about 115 µM), usual class: inhibitors. 6.6% of 94,000 active. AID 1345083, 2018; note: nearly all actives have a fitted effect of over 60% in size
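Cytotoxicity was scored by loss of ATP-coupled luminescence (CellTiter-Glo) in HEK 293 cells. Compound treatment ran 48 or 72 hr at 37 degree Celsius, 5% CO2, 95% humidity.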
NPR1 antag: Natriuretic polypeptide receptor (hNpr1) antagonism - Primary qHTS. Atrial natriuretic peptide receptor 1 (Homo sapiens), P16066. HEK293 hNpr1 GloSensor cGMP, ANP-stimulated luminescence. Potency, µM (series often up to 46.3 µM), usual class: inhibitors. 1.6% of 76,000 active; calls by dose curve; note: nearly all actives have a fitted effect of over 60% in size
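HEK293 cells stably expressing human Npr1 and cGMP GloSensor pGS-40F, loaded 2 h with 2% GloSensor reagent, given compound 30 min at room temperature. Luminescence read before and 20 min after 0.1 nM hNppA.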
NIH3T3 tox: Cytotoxic Profiling in NIH 3T3 Cell Line of Diverse Libraries Using Quantitative High-Throughput Screening. Potency, µM (series often up to 96.7 µM), usual class: inhibitors. NIH 3T3 viability, CellTiter-Glo ATP luminescence, 48-72 h. 4.3% of 94,000 active. AID 1345082, 2018; note: nearly all actives have a fitted effect of over 55% in size
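Luminescent ATP readout (CellTiter-Glo, 10 min RT) after 48 or 72 hr compound exposure of NIH 3T3 cells seeded at 400 cells/well in 1536-well format; quantitative HTS.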
FLuc SDR -ATP: Firefly luciferase (FLuc-C-HiBiT) SDR gain of signal screen - without ATP | shares compounds with FLuc inh-1 | Purified FLuc-C-HiBiT, Nano-Glo HiBiT luminescence, no ATP | Potency, µM (series often up to 32.7 µM), actives largely listed as activators | 7.8% of 1,300 active; note: nearly all actives have a fitted effect of over 55% in size
FLuc SDR ATP: Firefly luciferase (FLuc-C-HiBiT) SDR gain of signal screen - plus ATP. Potency, µM (top dose mostly 32.7 µM), most hits filed as activators. 8.7% of 1,300 active. AID 1963319, 2024. shares compounds with FLuc inh-1. purified FLuc-C-HiBiT + ATP, HiBiT complementation luminescence;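 note: signal reports ligand binding via conformational change of the enzyme rather than luciferase catalysis; nearly all actives have a fitted effect of over 55% in size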
FLuc inh-2: Firefly luciferase (FLuc-C-HiBiT) enzymatic inhibition screen - Functional assay; shares compounds with FLuc inh-1; purified FLuc-C-HiBiT enzyme, luciferin luminescence; Potency, µM (doses to about 32.7 µM), usual class: inhibitors; 42% of 1,300 active; note: nearly all actives have a fitted effect of over 70% in size
Numbers stand for hits; – = inactive; ? = inconclusive; · = not tested or not shown. Unless noted, calls come from the whole dose curve; as a rule, active = well fitted curve in the direction sought with a large enough effect; inconclusive = small, poorly fitted or top-dose-only effect, or another doubt; inactive = no such curve, though single readings can be large; an effect the other way counts as inactive or inconclusive.

SMILES	FLuc inh-1	HEK293 tox	NPR1 antag	NIH3T3 tox	FLuc SDR -ATP	FLuc SDR ATP	FLuc inh-2
Cc1ccc(NC(=O)Cn2ccn3nc(-c4ccccc4)c(CO)c3c2=O)cc1F	–	?	–	?	·	·	·
Cc1cccc(C)c1Oc1ncccc1CNC1CCN(C(C)C)CC1	–	–	–	–	·	·	·
O=C1NC(=NC2CCCC2)C2(CCN(Cc3ccccc3)CC2)N1c1cc(F)cc(F)c1	·	–	·	–	·	·	·
CCOc1ccc(Nc2nc(-c3ccccc3)no2)cc1	0.79µM	–	10µM	18µM	–	–	5µM
COc1cc(-c2cc3c(nc2-c2ccccc2)nc(C(=O)NCCN(C)C)n3C)ccn1	–	?	–	?	·	·	·
Cc1nc2cc(-c3cccc(F)c3)nn2c(C)c1CCC(=O)NC1CCCCC1	·	·	·	·	–	?	?
O=C(NC1CCCCC1)N1Cc2[nH]cnc2C[C@H]1c1nc(-c2cccc([N+](=O)[O-])c2)no1	–	–	–	?	·	·	·
CC(=O)c1ccc(NC(=O)CCc2c(C)nc3cc(-c4ccc(Cl)cc4)nn3c2C)cc1	·	·	·	·	–	?	?
O=C(NCC1Cn2cccc2C(=O)N1Cc1ccccc1)c1ccc2ncccc2c1 (centres undefined)	–	?	–	–	·	·	·
COc1cccc(-c2noc(COc3ccccc3Cl)n2)c1	·	·	·	·	–	–	?
COc1cccc(-c2cccc(COc3cnc4c(ccn4CC(=O)O)c3)c2)c1F	12.6µM	–	–	?	–	–	12.8µM
O=C(NCCc1ccccc1)c1ccc2c(c1)nc1n2CCOC1	·	·	·	·	?	?	8.81µM
COc1ccc(CN2C(=O)COC[C@H]2C(=O)Nc2ccc(OC)c(OC)c2)cc1OC	–	–	–	–	·	·	·
Fc1cccc(Nc2nc(-c3ccccc3)no2)c1	3.2µM	?	?	?	–	–	7µM
Cc1ccc(C#N)c(N2CCCC(c3nccn3CC3CCC3)C2)n1 (centres undefined)	–	?	–	?	·	·	·
Cc1ccc(CN2CCC(c3nn(C)c(=O)n3Cc3ccccc3)CC2)o1	–	?	–	?	·	·	·
O=C(O)C[C@@H]1CCN(C(=O)C2CCC2)C[C@@H]1CCN1CCN(c2ccccn2)CC1	–	–	–	–	·	·	·
Cc1nc(C)c(C(=O)N2CCC(Oc3ccc(-c4noc(-c5ccccc5)n4)cc3)C2)s1 (centres undefined)	5.6µM	?	6.3µM	?	–	–	?
COCCCNC(=O)c1ccc2c(c1)C(O)CCCCCN2CCOC (centres undefined)	–	–	–	–	·	·	·
O=C(CCC[C@@H]1[C@H]2CCCN3CCC[C@@H](CN1C(=O)c1ccccc1)[C@@H]23)Nc1ccc(F)cc1F	–	–	–	–	·	·	·
COc1ccccc1CC(=O)N1CCCc2ncc(C(=O)N3CCCC[C@@H]3c3ccccc3)cc21	–	?	–	–	·	·	·
O=C(Nc1ccccc1)c1nc2c(o1)CCN(CC1CC1)CC2	2.2µM	?	–	–	–	–	?
CCCCn1c(=O)c(C(=O)NCC2CC2)nc2cccnc21	·	–	·	?	·	·	·
c1ccc(CNc2nc(-c3ccccc3)no2)cc1	14µM	?	?	?	–	–	?
Cc1ccc(NC(=O)CCc2c(C)nc3cc(-c4ccccc4)nn3c2C)cc1F	·	·	·	·	–	?	?
SMILES	FLuc inh-1	HEK293 tox	NPR1 antag	NIH3T3 tox	FLuc SDR -ATP	FLuc SDR ATP	FLuc inh-2
Cc1ncccc1-c1nc2cc(C(=O)N(C)C)ccc2o1	·	–	·	?	·	·	·
COc1ccc(Nc2nc(-c3cccc(OC)c3)no2)cc1	2.5µM	?	?	–	–	–	7.9µM
COCCN(C)C[C@@H]1CN(c2cc(C)c3ccc(SC)cc3n2)C[C@@H]1CO	–	?	–	?	·	·	·
O=C(Nc1ccccc1)N1CCc2nc(C3CC3)nc(-c3ccc(Cl)cc3)c2C1	–	?	–	?	–	–	–
CN1CCC(OC2CCN(C(=O)c3cccc(Br)c3)CC2)CC1	–	–	–	–	·	·	·
CCc1nc(-c2ccc(OC3CCN(C(=O)C4CC4)C3)cc2)no1 (centres undefined)	7.9µM	?	?	?	–	–	?
COc1ccc(-c2ncc3c(n2)OCCN(Cc2ccccc2)C3=O)cc1	2.51µM	?	28.2µM	?	–	–	?
CCc1ccc2nc(N3CCC(C(=O)O)CC3)sc2c1	·	·	·	·	2.48µM	0.07µM	0.0351µM
CSc1ccc(/C=C/c2nc3ccccc3n2S(=O)(=O)c2cccc(Cl)c2)cc1	·	·	·	·	2µM	?	0.56µM
O=C(CC(F)(F)F)N1CCC(N2C(=O)C(O)C23CCCCC3)CC1 (centres undefined)	–	–	–	–	·	·	·
O=C(Nc1ccccc1)c1nc2c(o1)CCN(Cc1cccnc1)CC2	0.35µM	79µM	18µM	?	?	?	5.7µM
CCOC(=O)c1cccc(Nc2nc(-c3ccccc3)no2)c1	1.8µM	28µM	–	–	–	?	?
COc1cccc(-c2ncc3c(n2)OCCN(Cc2ccccc2)C3=O)c1	2.82µM	?	?	?	–	?	?
COc1ccc(-c2noc([C@@H]3Cc4nc[nH]c4CN3C(=O)Nc3ccc(Cl)cc3)n2)cc1	12.6µM	?	–	?	–	–	–
CCC(CC)C(=O)NC[C@H]1O[C@@H](CC(=O)NCc2ccc(F)cc2)[C@H](O)[C@@H]1O	–	–	–	–	·	·	·
CC(C)c1ccc(C(=O)Nc2cccc3cccnc23)cc1	·	·	·	·	–	–	?
O=C(Nc1nc2c(s1)CCCC2)C1CC(=O)N(c2n[nH]c3ccccc23)C1 (centres undefined)	–	?	–	–	·	·	·
C[C@H]1CCCN1C(=O)c1nnc(CNc2ccc(OC(F)(F)F)cc2)n1-c1ccccc1	–	?	–	–	·	·	·
O=C(Nc1cccnc1)c1nc2c(o1)CCN(Cc1cccc(O)c1)CC2	4µM	?	?	–	–	–	?
Cc1noc(C)c1[S+](=O)([O-])N1CCCC(C(=O)N2CCC(c3nc4ccncc4[nH]3)C2)C1 (centres undefined)	·	–	·	–	·	·	·
CCNC(=O)c1ccc(CN2C(=O)NC3(CCS(=O)(=O)CC3)C2=O)cc1	–	–	?	–	·	·	·
